Bioassay records (PubChem BioAssay)
This is a sample that favours compounds with a hit; in the whole collection about 19% have one here.
HT1080 IDH1KD tx: toxicity to HT-1080 IDH1 knockdown cells (counter line) | HT-1080 IDH1 knockdown viability, ATP luminescence, 48 h | Potency, µM (titrated, usually from 46.1 µM), usual class: cytotoxic | 360,000 tested, 2% active | AID 686971
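HT-1080-IDH1KD cells (IDH1 knocked down), 750/well in RPMI with 5% FBS, treated with compound 48 h at 37 degrees C. Viability by CellTiter-Glo luminescence, normalised to DMSO and no-cell wells; concentration-response curves classed.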
HT1080NT lethal: kills 2HG-producing HT-1080-NT fibrosarcoma cells; HT-1080-NT fibrosarcoma viability, CellTiter-Glo ATP luminescence, 48 h; Potency, µM (top dose mostly 46.1 µM), usual class: cytotoxic; 360,000 tested, 1.6% active;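 further: NT is the 2HG producing partner of a matched IDH1 knockdown line; nearly all actives have a fitted effect of over 55% in size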
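Toxicity toward the 2HG-producing NT line was scored as %Activity, normalised to DMSO and no-cell wells, from CellTiter-Glo luminescence after 48 hours' treatment.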
DT40 TDP1 no CPT: qHTS for Inhibitors of human tyrosyl-DNA phosphodiesterase 1 (TDP1): qHTS in cells in absence of CPT. DT40 Tdp1-/- hTDP1 cells, no CPT, ATP luminescence, 48 h. Potency, µM (series often up to 46.2 µM), hits mostly inhibitors. 420,000 tested, 15% active; further: nearly all actives have a fitted effect of over 55% in size
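Seeded 400 DT40-hTDP1 cells/well (vehicle DMSO, no 20 nM CPT); pinned compounds; ≥48 hr at 37 °C; CellTiter-Glo luminescence as viability measure.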
TDP1 cell CPT: growth inhibition of DT40 Tdp1-/-;hTDP1 cells with camptothecin (screen for TDP1 inhibitors). chicken DT40 Tdp1-/-;hTDP1 cells + 20 nM CPT, ATP luminescence, 48 h. AID 686979. 420,000 tested, 12% active. Potency, µM (doses to about 46.2 µM), hits mostly inhibitors; further: nearly all actives have a fitted effect of over 55% in size
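Cell growth measured by CellTiter-Glo luminescence after a minimum 48 h, 37 C compound exposure with 20 nM CPT in Tdp1-knockout DT40 cells stably expressing hTDP1, seeded 400/well; qHTS titration format.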
IL1B secr inh: inflammasome signaling inhibition, IL-1 beta readout; THP-1 LPS/ATP IL-1B secretion, AlphaLISA, 16 h; stronger effect = lower value; activity change, % at 57.5 µM; 360,000 tested, 4.7% active; in the data active means activity change below about -50%; inconclusive means mostly about -30% to -49%
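THP-1 cells pretreated 1 hr with compounds (up to 57.5 uM final), then stimulated with LPS (250 ng/mL final) plus ATP (1.25 mM final); secreted IL-1B measured by AlphaLISA after 16 hr, decreased signal indicating inhibition.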
Numbers stand for hits; - = inactive; ? = inconclusive; . = no result shown; [ ] = remark or other dose. Unless noted, the call rests on the fitted dose curve; in most records, active means well fitted curve in the direction sought with a large enough effect; inconclusive means small, poorly fitted or top-dose-only effect, or another doubt; inactive means no such curve, though single readings can be large; an effect the other way counts as inactive or inconclusive.

SMILES | HT1080 IDH1KD tx | HT1080NT lethal | DT40 TDP1 no CPT | TDP1 cell CPT | IL1B secr inh
CC[C@]12c3[nH]c4ccc(Cl)cc4c3CCN1C(=O)[C@@H](CC(=O)NCCC1=CCCCC1)C[C@@H]2C(=O)N1CCN(C(=O)c2ccco2)CC1 | ? | ? | ? | 21µM | -
CCOc1ccc(C2SCC(=O)N2c2c(C)n(C)n(-c3ccccc3)c2=O)cc1 (centres undefined) | - | - | - | - | -
O=C1c2ccccc2CCC1CNCCc1ccc(O)cc1 (centres undefined) | . | . | 20.6µM | - | .
Cc1nn(Cc2ccc(Cl)cc2Cl)c(C)c1NC(=O)CCl | ? | ? | 13µM | 15µM | -101
CC1=C(C(=O)N(C(C)C)C(C)C)CC(CC(=O)NCCCCc2ccccc2)C(=O)N1Cc1ccccc1 (centres undefined) | - | - | 23µM | ? | -
COc1ccc(/C=N/NC(=O)c2ccc3nc[nH]c3c2)c(OC)c1 | - | - | ? | 4.61µM | -
COc1cc(OC)c(NC(=O)CCn2cnc3onc(-c4ccc(F)cc4)c3c2=O)cc1Cl | . | . | 2.1µM | 12µM | .
CCC1(C)CC(C#N)(C#N)C(=O)NC1=O (centres undefined) | - | - | - | - | -
COc1cc(CNc2ccc(CNc3ncn[nH]3)cc2)ccc1OCC(=O)NC(C)(C)C | - | - | 16.4µM | ? | -
Cc1ccc(S(=O)(=O)c2cc(OC(=O)c3ccco3)ccc2OC(=O)c2ccco2)cc1 | - | - | 16µM | ? | -
O=C(C1CCCCC1)N1C[C@@H](O)[C@H](n2cc(C3CC3)nn2)C[C@@H]1c1ccccc1 | - | - | - | - | -
COC(=O)c1ccc2nc(-c3cccc(Cl)c3)c(Cc3ccccc3)n2c1 | - | - | 10µM | 21µM | -
Cc1cccc(C(=O)Oc2ccccc2/C=N/Nc2ccc([N+](=O)[O-])cc2)c1 | - | - | 16µM | 29µM | -
O=C(CN1CCN(Cc2ccccc2)CC1)N/N=C/c1c[nH]c2ccccc12 | - | - | ? | - | -
C[C@H]1CN([C@@H](C)CO)C(=O)CCCn2cc(nn2)CO[C@@H]1CN(C)S(=O)(=O)c1cccc(F)c1 | - | - | - | - | -
CCNC(=O)CN(Cc1ccccc1)S(=O)(=O)c1ccccc1 | - | - | - | - | -
Cc1cc(N2CCOCC2)nc(N2CCOCC2)n1 | - | - | - | - | -
CCOC(=O)CSC1=C(C#N)C(c2ccc(Cl)cc2)CC(=O)N1 (centres undefined) | - | - | ? | ? | -
CCOC(=O)[C@]12CCCC=C1N(Cc1ccccc1)C(=O)[C@H](CC(=O)NCCCCc1ccccc1)C2 | ? | - | ? | ? | -
CCn1c2ccccc2c2cc(CN3CCN(S(=O)(=O)Cc4ccccc4)CC3)ccc21 | - | - | 15µM | ? | -
CC(C)(C)c1ccc(C(=O)NCCC(=O)NCc2cccs2)cc1 | ? | ? | - | ? | -
Cc1cccc(N2CCN(Cc3cnc(Cl)s3)CC2C)c1 (centres undefined) | - | - | - | - | -
CC(NC(=O)Cn1ncc2c3ccccc3n(Cc3ccc(F)cc3)c2c1=O)c1ccccc1 (centres undefined) | . | . | 10µM | ? | .
c1cc2c(cc1Cn1cnnn1)OCO2 | - | - | - | - | -
Cc1ccc(NC(=O)C2CCCN(S(=O)(=O)c3cccc4nsnc34)C2)cc1C (centres undefined) | . | . | 18µM | ? | .
SMILES | HT1080 IDH1KD tx | HT1080NT lethal | DT40 TDP1 no CPT | TDP1 cell CPT | IL1B secr inh
COc1ccccc1-c1oc2ccccc2c(=O)c1OC | . | . | ? | 6.7µM | .
COc1cc(-c2cnc3ccccc3c2)cc2c1OCCN(C(=O)Cn1nccc1C)C2 | . | . | - | -[9.04 µM] | .
Cc1ccc(-n2ncc(C(=O)NCCN3CCCC3)c2C2CCN(C(=O)OC(C)(C)C)CC2)cc1 | . | . | ? | 23µM | .
Cc1ccc2[nH]c(=O)c(CN(CC3CCCO3)C(=S)Nc3ccccc3)cc2c1 (centres undefined) | - | - | 15µM | 13µM | -
Cc1cccc(C2c3[nH]c4ccccc4c3CCN2C(=O)Cc2n[nH]c(C)n2)n1 (centres undefined) | - | - | - | - | -
COC(=O)[C@H](CCSC)NC(=O)Cn1cnc2c(SC)nc(N)nc21 | - | - | - | ? | -
COC(=O)c1[nH]c2c(c1C)C(=O)CC(c1ccc(OC)c(OC)c1)C2 (centres undefined) | - | - | - | ? | -
Cc1cc(C)n2nc(SCC(=O)c3cc(C)n(-c4cc(C)on4)c3C)nc2n1 | - | ? | 10µM | 10µM | -
